Experimental findings from PubChem BioAssay (NCATS) are described below.

A short description of assay [1]: qHTS assay for small molecule disruptors of the mitochondrial membrane potential - 1 hr assay (AID 651754; calls by dose curve; also: nearly all actives have a fitted effect of over 35% in size; also: potency is read from the fitted curve at half-maximal effect). In a few lines:
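Loss of mitochondrial potential shifts the cationic dye from red mitochondrial aggregates to green cytoplasmic monomers. Cells (HepG2) are treated with compound for 1 hr before a 30 min dye incubation at 37C.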
In general terms: In qHTS, concentration-response curves come from the screen itself.

Assay [2] deals with Tumor necrosis factor (Homo sapiens) (UniProt P01375). The assay can be described thus: qHTS assay to identify small molecules that stimulate Tumor Necrosis Factor-alpha (TNF-alpha) secretion (AID 651757; active = well fitted curve in the direction sought with a large enough effect in the signal ratio; the % refers to the signal ratio; also: 0% is about no effect). In outline: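 Human monocytic THP-1 cells are plated, treated with compound and held at 37 C for 17 hrs. Labeled anti-TNF-alpha antibody mixture is then added; after 3 hr at room temperature, TR-FRET signal reports secreted TNF-alpha.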

Assay [3] can be described thus: qHTS assay for environmental chemicals that activate the Aryl hydrocarbon Receptor (AhR) signaling pathway (AID 651777). Also: % of control where 0% means no effect; nearly all actives have a fitted effect of over 15% in size. To be noted: 1A2-DRE human hepatoma cells, luciferase, 24 h; activation: stronger effect = higher value. In a few lines: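 1A2-DRE human hepatoma reporter line; 1,200 cells/well; cmpd or DMSO 24 h, 37 C/5% CO2; One-Glo 30 min RT; luciferase lum.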
Assay [4] concerns the target Nuclear receptor ROR-gamma (Homo sapiens) (UniProt P51449). The assay can be described thus: qHTS assay for small molecule antagonists of the retinoid-related orphan receptor gamma (ROR-gamma) signaling pathway (AID 651802).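 Also: CHO cells with doxycycline-induced ROR-gamma expression; series mostly up to about 92 µM; % is scaled to controls: 0 for no effect and ±100 for the full control effect; nearly all actives have a fitted effect of over 60% in size.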 In a few lines: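 Steps: cells dispensed; compound or DMSO transferred by pin tool; doxycycline added to induce the ROR response element-driven luciferase; plates held 16hr at 37C; ONE-Glo added and luminescence measured.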

A short description of assay [5]: qHTS assay for small molecule agonists of the antioxidant response element (ARE) signaling pathway measured by Nrf2-dependant transcriptional activity (AID 720636; active = well fitted curve in the direction sought with a large enough effect in the repeat runs; an effect the other way counts as inactive or inconclusive;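 also: HepG2 cells with an ARE-driven luciferase reporter; % of control where 0% means no effect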). In outline: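 Cells: ARE-luc HepG2 with Nrf2-responsive luciferase. Medium contained 1% dialyzed FBS. Compound exposure lasted 16 hr at 37 C and 5% CO2, followed by ONE-Glo luciferase detection.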
Assay [6] in a line: qHTS assay for small molecule antagonists of the retinoid-related orphan receptor gamma (ROR-gamma) signaling pathway - cell viability counter screen (AID 720652; active = well fitted curve in the direction sought with a large enough effect in the repeat runs; an effect the other way counts as inactive or inconclusive;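 also: CHO reporter cells with doxycycline-induced ROR-gamma expression; series mostly up to about 92 µM; compound exposure lasted 16 hr before ATP read; % is scaled to controls: 0 for no effect and ±100 for the full control effect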). In a few lines: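 Steps: seed CHO cells bearing TET-inducible ROR and ROR response element-luciferase; rest 5 hr at 37 C; add compound, then doxycycline; incubate 16 hr; add CellTiter-Glo and read luminescence as ATP-based viability.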

Assay [7] is described as follows: qHTS assay for small molecule agonists of the antioxidant response element (ARE) signaling pathway measured by Nrf2-dependant transcriptional activity - cell viability counter screen (AID 720653; active = well fitted curve in the direction sought with a large enough effect in the repeat runs; an effect the other way counts as inactive or inconclusive; also: % is scaled to controls: 0 for no effect and ±100 for the full control effect). To be noted: ARE-bla HepG2 viability, CellTiter-Glo ATP luminescence, 16 h; stronger effect = lower value. In a few lines:
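ARE-bla HepG2 cells (2,000/well) rested 5 hrs at 37C/5% CO2, then exposed to compounds in DMSO for 16 hrs. Viability was read in the same wells as intracellular ATP by luminescence, 30 min at room temperature after reagent addition.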

The nature of assay [8]: qHTS assay for cell viability of HEK293 cells (AID 743288). Also: % is scaled to controls: 0 for no effect and ±100 for the full control effect; nearly all actives have a fitted effect of over 50% in size. To be noted: ATP luminescence (CellTiter-Glo), 18 h, stronger effect = lower value. In outline:
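Steps: plate 2,000 parental HEK293 cells per well; incubate ≥5 h, 37 C; add compounds in DMSO; incubate 18 h, 37 C; add CellTiter-Glo; wait 30 min at room temperature; read luminescence.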

Assay [9] can be described thus: qHTS assay for cell viability of the p53RE-bla HCT-116 cell line (AID 743292). Also: % is scaled to controls: 0 for no effect and ±100 for the full control effect; nearly all actives have a fitted effect of over 55% in size. In outline:
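HCT-116 p53RE-bla cells seeded 4,000/well; 5 h at 37 C; compound (DMSO) added; 16 h at 37 C; CellTiter-Glo added, 30 min RT; luminescence read.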

In assay [10] the target is Nuclear receptor subfamily 1 group I member 2 (Rattus norvegicus) (UniProt Q9R1A7). As to the kind of experiment: qHTS assay for small molecule activators of the rat pregnane X receptor (rPXR) signaling pathway (AID 651751; call rule not given here; also: 0% is about no effect). To be noted: rPXR reporter cells, luciferase (One-Glo), 24 h.
A short description of assay [11]: qHTS assay for small molecule activators of the human pregnane X receptor (PXR) signaling pathway (AID 720659; call rule not given here; also: 0% is about no effect).
Assay [12] deals with Peroxisome proliferator-activated receptor alpha (Homo sapiens) (UniProt Q07869). The assay can be described thus: qHTS assay for small molecule agonists of the peroxisome proliferator-activated receptor alpha (PPARalpha) signaling pathway (AID 651778). Also: % of control where 0% means no effect. To be noted: PathHunter PPARalpha complementation, chemiluminescence, 6 h; stronger effect = higher value. In outline: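 Cells plated at 2,000/well and held overnight at 37 C, 5% CO2, then compound added by pin tool for 6 hr; after PathHunter detection reagent and 60 min at room temperature, chemiluminescence from enzyme complementation was read.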

Assay [13] is described as follows: qHTS assay for small molecule disruptors of the mitochondrial membrane potential - 5 hr assay (AID 651755; calls by dose curve; also: % is scaled to controls: 0 for no effect and ±100 for the full control effect; nearly all actives have a fitted effect of over 40% in size). In outline:
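Seed HepG2 overnight, add compound, incubate 5 hr at 37C and 5% CO2, stain 30 min with Mito-MPS, then measure monomer (490/535 nm) and aggregate (540/590 nm) fluorescence.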

Assay [14] can be described thus: qHTS assay to identify small molecules that stimulate interleukin-8 (IL-8) secretion (AID 651758; active = well fitted activation curve with a large enough effect in the signal ratio; the % refers to the signal ratio; also: 0% is about no effect). In a few lines: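 Quantitative HTS in THP-1 monocytic cells at 2000 cells per well, with 16 hrs compound incubation at 37 C. IL-8 in the medium was then quantified by HTRF immunoassay, read after 1-3 hrs at room temperature.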

The structures appear in SMILES notation. Values without a mark were called inactive. Results filed as inconclusive are left out. Active and inactive are the calls of the source. Unless noted, calls follow the shape of the dose curve; as a rule, active = well fitted curve in the direction sought with a large enough effect; inconclusive = small, poorly fitted or top-dose-only effect, or another doubt; inactive = no such curve, though single readings can be large; an effect the other way counts as inactive or inconclusive.

Chain of Nuclear receptor subfamily 1 group I member 2 (Rattus norvegicus) (Q9R1A7 whole entry, looked up): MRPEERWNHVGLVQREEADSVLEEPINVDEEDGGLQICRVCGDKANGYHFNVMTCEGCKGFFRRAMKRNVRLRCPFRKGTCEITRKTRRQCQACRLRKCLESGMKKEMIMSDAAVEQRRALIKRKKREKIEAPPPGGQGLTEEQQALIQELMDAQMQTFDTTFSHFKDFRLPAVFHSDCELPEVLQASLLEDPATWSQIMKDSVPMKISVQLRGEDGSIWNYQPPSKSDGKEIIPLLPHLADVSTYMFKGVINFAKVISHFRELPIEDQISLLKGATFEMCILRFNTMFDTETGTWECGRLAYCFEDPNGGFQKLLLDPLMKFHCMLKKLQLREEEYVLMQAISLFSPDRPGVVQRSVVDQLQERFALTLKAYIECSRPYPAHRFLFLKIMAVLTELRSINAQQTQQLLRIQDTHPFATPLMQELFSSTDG
Chain of Peroxisome proliferator-activated receptor alpha (Homo sapiens) (Q07869 whole entry, looked up): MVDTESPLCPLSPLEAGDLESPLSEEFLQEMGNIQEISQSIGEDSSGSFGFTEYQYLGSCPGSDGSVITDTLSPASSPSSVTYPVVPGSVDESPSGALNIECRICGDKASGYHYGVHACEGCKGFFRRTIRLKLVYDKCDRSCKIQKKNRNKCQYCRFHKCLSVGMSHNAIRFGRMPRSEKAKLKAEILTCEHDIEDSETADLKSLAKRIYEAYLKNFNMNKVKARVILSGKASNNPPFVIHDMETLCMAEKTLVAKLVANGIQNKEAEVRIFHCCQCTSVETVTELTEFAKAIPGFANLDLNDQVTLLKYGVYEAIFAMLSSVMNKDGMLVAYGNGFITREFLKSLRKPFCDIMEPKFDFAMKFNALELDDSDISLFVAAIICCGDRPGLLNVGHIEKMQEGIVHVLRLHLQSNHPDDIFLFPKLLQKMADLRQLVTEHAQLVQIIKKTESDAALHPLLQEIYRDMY
Chain of Nuclear receptor ROR-gamma (Homo sapiens) (P51449 whole entry, looked up): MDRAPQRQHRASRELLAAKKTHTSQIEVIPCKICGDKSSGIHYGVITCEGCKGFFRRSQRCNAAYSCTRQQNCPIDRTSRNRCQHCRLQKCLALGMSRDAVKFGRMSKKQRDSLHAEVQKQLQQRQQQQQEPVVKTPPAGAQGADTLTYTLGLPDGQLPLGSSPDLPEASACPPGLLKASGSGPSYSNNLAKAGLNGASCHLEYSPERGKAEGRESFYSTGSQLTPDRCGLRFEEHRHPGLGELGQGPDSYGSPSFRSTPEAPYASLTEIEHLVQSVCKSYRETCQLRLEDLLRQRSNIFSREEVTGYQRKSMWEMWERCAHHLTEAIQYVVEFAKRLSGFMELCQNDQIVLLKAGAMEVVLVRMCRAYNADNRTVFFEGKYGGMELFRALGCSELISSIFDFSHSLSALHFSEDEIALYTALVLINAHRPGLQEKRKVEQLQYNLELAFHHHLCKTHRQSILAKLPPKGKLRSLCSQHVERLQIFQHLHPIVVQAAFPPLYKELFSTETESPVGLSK
Chain of Tumor necrosis factor (Homo sapiens) (P01375 whole entry, looked up): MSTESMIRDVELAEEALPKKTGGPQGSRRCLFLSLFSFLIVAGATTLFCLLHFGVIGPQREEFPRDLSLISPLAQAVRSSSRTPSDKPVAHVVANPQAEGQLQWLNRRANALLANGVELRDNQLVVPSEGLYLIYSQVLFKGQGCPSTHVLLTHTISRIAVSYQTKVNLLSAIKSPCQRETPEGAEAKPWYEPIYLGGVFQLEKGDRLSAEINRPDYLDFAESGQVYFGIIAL

As to `Nc1cccc(N)c1`, in [1], the Potency is 21.1 µM (active). The Potency entry in [2], in [4], in [6] and in assay [9] was “inactive” throughout. Besides, the activation in assay [3] was 4.51%. Also, the result in assay [5] and in [11] was inactive. In addition, the max response in [7] is -7.64%; in [8], 5.39%; in assay [10] it was 11.3%.

On to `O=C(O)c1ccccc1C(=O)O`, for which the Potency entry in assay [1], in [2], in assay [6] and in [9] was “inactive” each time. The max response in assay [12] was 0.653%; in [7], -3.39%; in [8] it was -4.91%; in [10], -4.53%. The compound was called inactive in assay [5] and in assay [11].

With `Cc1ccc(C)c(O)c1`, the Potency result in assay [13], in assay [2], in [14], in assay [4], in [6] and in assay [9] was “inactive” each time. The activation in assay [3] was 0.145%. Also, the max response in assay [12] was -1.27%; in assay [7] it was 0.808%; in [8], 5.19%; in assay [10] it was 4.49%. In addition, the outcome in assay [5] and in assay [11] was inactive.

For the compound `CC(C)C(C)C`, the Potency result in assay [1], in assay [2], in assay [4], in assay [6] and in assay [9] was “inactive” each time. Also, in assay [3], the activation is 1.04%. The max response in assay [12] is -4.01%; in assay [7] it was -1.72%; in [8], 2.97%; in [10] it was 9.63%. For the same compound, the call in assay [5] and in assay [11] was inactive.

On to `Cc1ccccc1C#N`, for which the Potency result in [13], in assay [2], in assay [14], in [4], in assay [6] and in assay [9] was “inactive” throughout. The activation in [3] was 3.69%. For the same compound, the compound was called inactive in assay [5] and in assay [11]. The max response is -8.58% in assay [7], -0.799% in assay [8] and -0.838% in assay [10].

As to `NC(=O)/N=N/C(N)=O`, the Potency entry in [1], in assay [2], in [4] and in [9] was “inactive” in each case. Moreover, in [3], the activation is -0.307%. For the same compound, the max response in [12] is -8.1%; in [7], 19.2%; in assay [8], 1.54%; in [10], -0.787%. Moreover, the outcome in [5] and in assay [11] was inactive.

As to `COCCOC(=O)c1ccccc1C(=O)OCCOC`, the Potency entry in assay [13], in assay [2], in assay [14], in assay [4], in assay [6] and in assay [9] was “inactive” each time. In addition, in assay [3], the activation is -0.057%. In addition, the max response in assay [12] was 2.89%; in [7], 9.02%; in [8], -2.4%; in [10] it was -0.386%. Moreover, the compound was called inactive in assay [5].

With `C=Cc1ccccc1C=C`, the Potency result in assay [13], in [2], in [14], in assay [4], in assay [6] and in assay [9] was “inactive” in each case. Besides, the activation in assay [3] was -0.496%. For the same compound, the max response in assay [12] was -1.6%; in assay [7] it was 4.89%; in [8], 3.31%; in assay [10] it was 5.55%. In addition, the result in assay [5] and in [11] was inactive.

Regarding `CCOCC(=O)O`, the Potency result in assay [1], in assay [2], in [4], in [6] and in assay [9] was “inactive” in each case. Besides, in assay [3], the activation was -0.35%. Further, the max response was -1.55% in assay [12], 1.2% in assay [7], -0.256% in assay [8] and 1.81% in [10]. Besides, the result in [5] and in assay [11] was inactive.

On to `CC(O)CC(C)O` (configuration not stated), for which the Potency result in assay [1], in [2], in assay [4] and in [9] was “inactive” each time. In assay [3], the activation is -0.953%. For the same compound, the max response in assay [12] was -0.949%; in assay [7], -7.28%; in assay [8], 7.82%; in assay [10], 6.25%. The call in assay [5] and in assay [11] was inactive.

Take `COc1cccc2sc(N)nc12`: the Potency result in [1], in [2], in assay [4], in assay [6] and in assay [9] was “inactive” throughout. For the same compound, the max response in assay [12] was -2.03%; in assay [7] it was 1.42%; in [8], -3.84%; in assay [10] it was 8.89%. Further, the compound was called inactive in assay [5] and in assay [11].

With `Cc1ccccc1C(=O)O`, the Potency result in assay [1], in assay [2], in assay [4], in assay [6] and in assay [9] was “inactive” throughout. Also, the activation in assay [3] was 0.336%. Also, the max response in assay [12] is -0.184%; in assay [7], 0.515%; in assay [8] it was -7.38%; in assay [10], -1.94%. Moreover, the outcome in assay [5] and in assay [11] was inactive.

For the compound `CC(C)=CCl`, the Potency result in [1], in assay [2], in assay [14], in [4], in assay [6] and in assay [9] was “inactive” each time. Moreover, the activation in assay [3] was 2.36%. In addition, the result in [5] and in assay [11] was inactive. The figures for the max response in assay [7], in [8] and in assay [10] were 14.9%, -6.69% and 3.22%, respectively.
